Assay results taken from the supplement of paper PMC9446081.
± gives the standard deviation of the averaged measurements.

Key:
Test in all cases: relative enzymatic activity vs untreated control (fraction); higher = less inhibition
Conditions in all cases: 100 µM; incubation time: 2 h at 37 C
[1] = system: DNA gyrase
Method: (§1)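 In vitro enzymatic inhibition assays (ProFoldin kits) for 12 purified essential E. coli enzymes or complexes, each treated with 218 active antibacterial compounds at 100 µM for 2 h at 37°C. Read-outs were fluorescence or absorbance (phosphate detection, dye binding), converted to activity via standard curves and expressed relative to untreated DMSO controls.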

[2] = target: DNA helicase (UniProt P0ACB1)
Method: as §1

[3] = target: DNA ligase (UniProt B1XA82)
Method: as §1

[4] = target: DNA polymerase (UniProt P10443)
Method: as §1

[5] = target: DNA primase (UniProt P0ABS7)
Method: as §1

[6] = target: GlmU (UniProt A7ZTU1)
Method: as §1

[7] = target: Guanlyate kinase (UniProt Q0TBG1)
Method: as §1

[8] = target: MurA (UniProt Q3YX52)
Method: as §1

[9] = target: T1, MurD (UniProt P14900)
T1 sequence (whole entry): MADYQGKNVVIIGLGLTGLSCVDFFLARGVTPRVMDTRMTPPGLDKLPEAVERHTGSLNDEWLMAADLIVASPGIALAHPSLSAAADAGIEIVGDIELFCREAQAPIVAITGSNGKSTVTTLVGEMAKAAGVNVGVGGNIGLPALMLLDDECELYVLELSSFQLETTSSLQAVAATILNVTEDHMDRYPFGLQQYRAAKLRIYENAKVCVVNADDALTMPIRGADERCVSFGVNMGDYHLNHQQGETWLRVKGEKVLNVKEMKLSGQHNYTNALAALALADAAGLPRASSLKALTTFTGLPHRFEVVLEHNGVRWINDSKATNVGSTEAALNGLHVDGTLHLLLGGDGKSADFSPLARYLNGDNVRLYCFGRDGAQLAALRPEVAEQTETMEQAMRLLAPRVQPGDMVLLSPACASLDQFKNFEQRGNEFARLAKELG
Method: as §1

[10] = target: T2, MurF (UniProt P11880)
T2 sequence (whole entry): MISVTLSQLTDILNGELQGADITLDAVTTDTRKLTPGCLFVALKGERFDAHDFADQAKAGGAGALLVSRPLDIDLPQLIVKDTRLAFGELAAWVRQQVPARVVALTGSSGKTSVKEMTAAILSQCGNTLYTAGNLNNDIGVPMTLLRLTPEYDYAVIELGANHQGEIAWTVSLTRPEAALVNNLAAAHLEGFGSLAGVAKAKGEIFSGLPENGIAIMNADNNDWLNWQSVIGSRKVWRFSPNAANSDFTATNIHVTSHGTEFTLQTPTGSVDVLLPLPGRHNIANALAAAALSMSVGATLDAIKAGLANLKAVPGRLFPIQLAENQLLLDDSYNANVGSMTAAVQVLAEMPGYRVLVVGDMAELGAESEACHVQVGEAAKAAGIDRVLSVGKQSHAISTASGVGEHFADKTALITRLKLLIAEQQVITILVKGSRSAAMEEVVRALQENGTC
Method: as §1

[11] = system: RNA polymerase
Method: as §1

DNA primase, sequence (P0ABS7 whole entry): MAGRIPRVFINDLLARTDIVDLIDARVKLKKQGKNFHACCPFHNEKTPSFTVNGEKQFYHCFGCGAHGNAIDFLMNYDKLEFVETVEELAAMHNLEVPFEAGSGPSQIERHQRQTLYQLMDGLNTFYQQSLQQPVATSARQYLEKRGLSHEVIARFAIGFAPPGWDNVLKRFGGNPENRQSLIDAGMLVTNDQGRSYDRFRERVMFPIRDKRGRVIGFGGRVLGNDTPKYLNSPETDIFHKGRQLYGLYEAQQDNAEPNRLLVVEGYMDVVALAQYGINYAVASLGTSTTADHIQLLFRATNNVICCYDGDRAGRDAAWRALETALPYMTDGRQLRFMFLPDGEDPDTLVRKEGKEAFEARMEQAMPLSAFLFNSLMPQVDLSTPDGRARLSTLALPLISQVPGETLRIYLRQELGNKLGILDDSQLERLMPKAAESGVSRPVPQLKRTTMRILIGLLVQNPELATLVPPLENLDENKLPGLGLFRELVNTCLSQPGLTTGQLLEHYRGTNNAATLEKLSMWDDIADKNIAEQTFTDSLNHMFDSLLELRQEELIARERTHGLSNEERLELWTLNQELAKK
Guanlyate kinase, sequence (Q0TBG1 whole entry): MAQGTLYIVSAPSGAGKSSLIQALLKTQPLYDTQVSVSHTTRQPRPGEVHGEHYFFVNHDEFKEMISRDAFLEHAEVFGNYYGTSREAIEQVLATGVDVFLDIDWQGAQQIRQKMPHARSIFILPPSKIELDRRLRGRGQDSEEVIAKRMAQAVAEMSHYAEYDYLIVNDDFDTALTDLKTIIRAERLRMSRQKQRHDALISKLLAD
DNA ligase, sequence (B1XA82 whole entry): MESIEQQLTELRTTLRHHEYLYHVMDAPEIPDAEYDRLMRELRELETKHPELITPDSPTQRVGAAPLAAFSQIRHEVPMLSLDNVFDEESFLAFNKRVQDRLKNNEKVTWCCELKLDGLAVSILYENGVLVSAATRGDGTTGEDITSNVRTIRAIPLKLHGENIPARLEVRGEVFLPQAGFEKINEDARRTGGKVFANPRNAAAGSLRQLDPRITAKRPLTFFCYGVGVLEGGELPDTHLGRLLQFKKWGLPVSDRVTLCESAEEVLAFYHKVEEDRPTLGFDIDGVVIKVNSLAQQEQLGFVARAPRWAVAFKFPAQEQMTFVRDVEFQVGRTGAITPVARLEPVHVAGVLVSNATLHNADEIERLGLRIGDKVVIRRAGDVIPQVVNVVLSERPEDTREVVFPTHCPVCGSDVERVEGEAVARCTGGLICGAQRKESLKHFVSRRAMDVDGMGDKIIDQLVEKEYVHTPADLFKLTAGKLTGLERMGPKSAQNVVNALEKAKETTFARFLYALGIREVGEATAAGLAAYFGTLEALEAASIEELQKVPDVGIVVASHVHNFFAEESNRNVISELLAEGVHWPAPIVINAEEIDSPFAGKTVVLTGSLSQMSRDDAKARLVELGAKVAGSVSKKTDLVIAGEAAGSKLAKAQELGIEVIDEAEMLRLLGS
DNA polymerase, sequence (P10443 whole entry): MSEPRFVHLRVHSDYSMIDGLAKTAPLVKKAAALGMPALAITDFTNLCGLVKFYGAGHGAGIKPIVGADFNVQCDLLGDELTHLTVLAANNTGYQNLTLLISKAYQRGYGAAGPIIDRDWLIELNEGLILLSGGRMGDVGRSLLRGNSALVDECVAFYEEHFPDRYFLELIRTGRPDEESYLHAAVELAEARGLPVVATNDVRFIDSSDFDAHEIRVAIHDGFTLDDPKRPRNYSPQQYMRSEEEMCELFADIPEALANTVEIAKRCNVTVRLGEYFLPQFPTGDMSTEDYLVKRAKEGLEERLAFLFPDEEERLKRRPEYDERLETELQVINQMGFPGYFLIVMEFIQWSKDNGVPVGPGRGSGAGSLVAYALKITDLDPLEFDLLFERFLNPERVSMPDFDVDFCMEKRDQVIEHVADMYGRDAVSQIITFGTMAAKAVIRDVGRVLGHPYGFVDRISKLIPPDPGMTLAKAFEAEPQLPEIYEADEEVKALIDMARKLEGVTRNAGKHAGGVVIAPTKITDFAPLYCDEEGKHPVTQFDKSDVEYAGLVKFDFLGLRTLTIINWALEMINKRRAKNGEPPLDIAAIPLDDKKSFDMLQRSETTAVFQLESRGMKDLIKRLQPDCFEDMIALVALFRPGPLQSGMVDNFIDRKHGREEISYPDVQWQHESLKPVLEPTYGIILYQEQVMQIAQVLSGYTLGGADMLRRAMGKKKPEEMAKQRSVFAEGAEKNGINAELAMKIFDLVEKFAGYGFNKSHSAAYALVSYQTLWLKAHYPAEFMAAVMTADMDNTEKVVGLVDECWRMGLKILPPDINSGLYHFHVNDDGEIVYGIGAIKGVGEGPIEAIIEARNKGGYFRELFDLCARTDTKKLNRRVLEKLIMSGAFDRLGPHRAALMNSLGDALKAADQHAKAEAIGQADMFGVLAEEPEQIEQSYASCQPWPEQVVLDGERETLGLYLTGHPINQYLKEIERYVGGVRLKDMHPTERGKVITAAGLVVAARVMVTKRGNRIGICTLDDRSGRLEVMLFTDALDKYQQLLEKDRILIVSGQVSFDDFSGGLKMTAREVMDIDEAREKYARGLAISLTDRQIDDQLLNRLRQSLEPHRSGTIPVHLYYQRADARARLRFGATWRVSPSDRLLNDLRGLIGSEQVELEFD
GlmU, sequence (A7ZTU1 whole entry, looked up): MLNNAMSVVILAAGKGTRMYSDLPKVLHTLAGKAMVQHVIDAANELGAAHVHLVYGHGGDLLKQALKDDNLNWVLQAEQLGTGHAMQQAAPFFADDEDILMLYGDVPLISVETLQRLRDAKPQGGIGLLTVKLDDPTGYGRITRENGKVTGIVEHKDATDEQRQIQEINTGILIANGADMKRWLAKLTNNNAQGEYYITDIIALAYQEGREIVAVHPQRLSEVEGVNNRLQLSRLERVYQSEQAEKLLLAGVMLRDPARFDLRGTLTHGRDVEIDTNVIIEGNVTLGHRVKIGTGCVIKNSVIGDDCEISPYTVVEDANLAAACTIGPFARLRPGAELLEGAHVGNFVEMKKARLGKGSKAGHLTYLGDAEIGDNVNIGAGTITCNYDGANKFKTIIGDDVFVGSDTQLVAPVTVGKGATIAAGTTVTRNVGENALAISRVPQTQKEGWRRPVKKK
MurA, sequence (Q3YX52 whole entry): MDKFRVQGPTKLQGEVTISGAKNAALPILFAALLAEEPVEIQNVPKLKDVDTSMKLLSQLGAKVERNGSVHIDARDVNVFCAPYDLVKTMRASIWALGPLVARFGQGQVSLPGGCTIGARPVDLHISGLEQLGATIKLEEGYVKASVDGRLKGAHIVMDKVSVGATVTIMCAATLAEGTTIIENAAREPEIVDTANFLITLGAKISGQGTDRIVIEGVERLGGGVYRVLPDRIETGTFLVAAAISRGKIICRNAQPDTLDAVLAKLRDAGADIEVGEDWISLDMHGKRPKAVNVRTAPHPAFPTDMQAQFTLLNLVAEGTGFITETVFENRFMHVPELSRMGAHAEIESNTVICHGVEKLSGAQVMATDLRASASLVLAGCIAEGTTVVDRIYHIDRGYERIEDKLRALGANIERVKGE
DNA helicase, sequence (P0ACB1 whole entry): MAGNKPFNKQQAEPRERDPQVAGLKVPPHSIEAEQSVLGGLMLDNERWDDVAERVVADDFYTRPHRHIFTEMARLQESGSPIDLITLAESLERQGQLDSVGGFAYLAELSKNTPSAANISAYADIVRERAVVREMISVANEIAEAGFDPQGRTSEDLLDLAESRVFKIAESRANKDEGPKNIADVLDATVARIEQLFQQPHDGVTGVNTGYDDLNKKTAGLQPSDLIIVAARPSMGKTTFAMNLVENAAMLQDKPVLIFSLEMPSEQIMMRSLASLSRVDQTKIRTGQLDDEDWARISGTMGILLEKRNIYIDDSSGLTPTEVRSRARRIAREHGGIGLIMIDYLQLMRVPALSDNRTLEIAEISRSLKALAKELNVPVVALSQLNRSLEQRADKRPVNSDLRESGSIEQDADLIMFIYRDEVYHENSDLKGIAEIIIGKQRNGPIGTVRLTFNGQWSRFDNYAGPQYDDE

SMILES | relative enzymatic activity [1] | relative enzymatic activity [2] | relative enzymatic activity [3] | relative enzymatic activity [4] | relative enzymatic activity [5] | relative enzymatic activity [6] | relative enzymatic activity [7] | relative enzymatic activity [8] | relative enzymatic activity [9] | relative enzymatic activity [10] | relative enzymatic activity [11]
Oc1c(Cl)cc(Cl)c(Cl)c1Cc1c(O)c(Cl)cc(Cl)c1Cl | 0.191 ± 0.12 | 0.06883 ± 0.00038 | 0.514 ± 0.1 | 0.222 ± 0.019 | 0.436 ± 0.0013 | 1.07 ± 0.11 | 0.162 ± 0.0089 | 0.899 ± 0.6 | 1.25 ± 0.89 | 0.446 ± 0.1 | 0.293 ± 0.0084
CCn1cc(C(=O)O)c(=O)c2cc(F)c(N3CCN(C)CC3)cc21.CS(=O)(=O)O | 0.0308 ± 0.043 | 0.573 ± 0.14 | 1.16 ± 0.29 | 1.27 ± 0.33 | 0.843 ± 0.025 | 0.944 ± 0.037 | 0.919 ± 0.11 | 0.696 ± 0.11 | 0.589 ± 0.41 | 1.109 ± 0.0024 | 0.862 ± 0.089
COC(=O)N/N=C/c1ccc([N+](=O)[O-])o1 | 0.742 ± 0.39 | 0.508 ± 0.072 | 0.9684 ± 0.0075 | 0.516 ± 0.72 | 0.841 ± 0.017 | 1.02 ± 0.019 | 0.942 ± 0.11 | 0.255 ± 0.17 | 0.636 ± 0.45 | 0.961 ± 0.21 | 0.918 ± 0.14
Cc1nnc(SCC2=C(C(=O)[O-])N3C(=O)C(NC(=O)Cn4cnnn4)C3SC2)s1.[Na+] (centres undefined) | 1.26 ± 0.15 | 0.672 ± 0.26 | – | 1.45 ± 0.57 | 0.707 ± 0.18 | 0.951 ± 0.036 | 1.13 ± 0.052 | 0.255 ± 0.063 | 0.612 ± 0.43 | 0.89 ± 0.17 | 0.961 ± 0.05
CO/N=C(\C(=O)N[C@@H]1C(=O)N2C(C(=O)O)=C(C)CS[C@H]12)c1csc(N)n1 | 0.614 ± 0.47 | 0.628 ± 0.2 | 0.904 ± 0.086 | 0.906 ± 0.062 | 0.822 ± 0.035 | 1.018 ± 0.0077 | 0.836 ± 0.015 | 0.479 ± 0.18 | 0.613 ± 0.43 | 0.979 ± 0.21 | 0.826 ± 0.098
CN1CCN(c2c(F)cc3c(=O)c(C(=O)O)cn(CCF)c3c2F)CC1 | 0.024 ± 0.034 | 0.746 ± 0.23 | 1.37 ± 0.041 | 1.28 ± 0.3 | 0.722 ± 0.21 | 1.16 ± 0.2 | 0.94 ± 0.085 | 0.748 ± 0.029 | 0.591 ± 0.39 | 0.984 ± 0.22 | 1.05 ± 0.31
O=C(O)c1cn(C2CC2)c2cc(N3CCNCC3)c(F)cc2c1=O | 0.0423 ± 0.06 | 0.645 ± 0.22 | – | 0.688 ± 0.4 | 0.687 ± 0.18 | 1.09 ± 0.16 | 0.932 ± 0.065 | 0.705 ± 0.28 | 0.576 ± 0.41 | 0.991 ± 0.21 | 0.771 ± 0.006
CC(C)(C)CC(C)(C)c1ccc(OCCOCC[N+](C)(C)Cc2ccccc2)cc1.[Cl-] | 0.0482 ± 0.068 | 0.0168 ± 0.00082 | 0.917 ± 0.17 | 0.4 ± 0.06 | 0.709 ± 0.21 | 0.121 ± 0.031 | 0.439 ± 0.06 | 0.0623 ± 0.0083 | 0.114 ± 0.033 | 0.193 ± 0.035 | 0.838 ± 0.16
N[C@@H]1CC[C@@H](c2ccc(Cl)c(Cl)c2)c2ccccc21 | 0.381 ± 0.18 | 0.0688 ± 0.0028 | 0.842 ± 0.083 | 0.507 ± 0.72 | 0.749 ± 0.027 | 0.646 ± 0.059 | 0.924 ± 0.13 | 0.622 ± 0.57 | 0.378 ± 0.23 | 1.02 ± 0.22 | 0.905 ± 0.019
O=C1CN(/N=C/c2ccc([N+](=O)[O-])o2)C(=O)N1 | 0.715 ± 0.42 | 0.621 ± 0.24 | 0.855 ± 0.16 | 0.649 ± 0.36 | 0.764 ± 0.037 | 0.999 ± 0.044 | 0.842 ± 0.048 | 0.665 ± 0.11 | 0.481 ± 0.61 | 0.963 ± 0.21 | 0.745 ± 0.068
Cc1cc(C2CCCCC2)n(O)c(=O)c1.NCCO | 1.114 ± 0.0086 | 0.546 ± 0.12 | 1.28 ± 0.12 | 1.29 ± 0.34 | 0.751 ± 0.22 | 1.12 ± 0.0031 | 1.05 ± 0.04 | 0.975 ± 0.045 | 0.678 ± 0.45 | 1.02 ± 0.2 | 0.8877 ± 0.0077
CN(C)[C@@H]1C(=O)[C@@H](C(N)=O)C(=O)[C@@]2(O)C(=O)[C@H]3C(=O)c4c(O)ccc(Cl)c4[C@@H](O)[C@H]3C[C@@H]12 | 1.05 ± 0.19 | 0.508 ± 0.1 | 0.858 ± 0.066 | 1.17 ± 0.28 | 0.754 ± 0.018 | 1.02 ± 0.063 | 0.831 ± 0.16 | 0.336 ± 0.14 | 0.621 ± 0.42 | 0.975 ± 0.23 | 0.749 ± 0.19
C=CC1=C(C(=O)O)N2C(=O)[C@@H](NC(=O)/C(=N\OCC(=O)O)c3csc(N)n3)[C@H]2SC1 | 0.321 ± 0.084 | 0.432 ± 0.089 | 0.941 ± 0.17 | 1.06 ± 0.23 | 0.662 ± 0.021 | 1.046 ± 0.0058 | 0.886 ± 0.1 | 0.0787 ± 0.0056 | 0.606 ± 0.41 | 0.954 ± 0.18 | 0.822 ± 0.32
CC1(C)S[C@@H]2[C@H](NC(=O)[C@H](NC(=O)N3CCNC3=O)c3ccccc3)C(=O)N2[C@H]1C(=O)O | 0.794 ± 0.35 | 0.76 ± 0.44 | 0.934 ± 0.038 | 1.06 ± 0.04 | 0.864 ± 0.024 | 0.998 ± 0.033 | 0.935 ± 0.03 | 0.579 ± 0.11 | 0.583 ± 0.4 | 0.954 ± 0.23 | 0.869 ± 0.089
Cl.N=C(N)n1cccn1 | 0.0897 ± 0.13 | 0.649 ± 0.3 | 1.13 ± 0.067 | 1.15 ± 0.22 | 0.868 ± 0.027 | 1.014 ± 0.0039 | 0.902 ± 0.2 | 0.813 ± 0.052 | 0.613 ± 0.43 | 0.939 ± 0.23 | 0.787 ± 0.012
COC1=C(OC)C(=O)C(CCCCCCCCCC[P+](c2ccccc2)(c2ccccc2)c2ccccc2)=C(C)C1=O | ≤ 0 | 0.0205 ± 0.0027 | 0.705 ± 0.021 | 0.0027 ± 0.0017 | ≤ 0 | 0.155 ± 0.019 | ≤ 0 | 0.021 ± 0.0015 | 0.162 ± 0.074 | 0.211 ± 0.023 | 0.0008799 ± 4.6e-06
CON=C1CN(c2nc3c(cc2F)c(=O)c(C(=O)O)cn3C2CC2)CC1CN.CS(=O)(=O)O (centres undefined) | 0.058 ± 0.082 | 0.479 ± 0.14 | 1.09 ± 0.24 | 1.26 ± 0.31 | 0.805 ± 0.059 | 0.919 ± 0.027 | 0.856 ± 0.23 | 0.4853 ± 0.00068 | 0.503 ± 0.35 | 0.919 ± 0.19 | 0.88 ± 0.012
Cc1cc(=O)c(C(=O)N[C@@H](C(=O)N[C@@H]2C(=O)N3C(C(=O)O)=C(CSc4nnnn4C)CS[C@H]23)c2ccc(O)cc2)c[nH]1 | 0.759 ± 0.035 | 0.278 ± 0.28 | 0.862 ± 0.016 | 1.08 ± 0.15 | 0.766 ± 0.023 | 0.919 ± 0.03 | 0.946 ± 0.015 | 0.116 ± 0.018 | 0.634 ± 0.44 | 0.92 ± 0.2 | 0.505 ± 0.5
CN1CCN(c2cc3c(cc2F)c(=O)c(C(=O)O)cn3-c2ccc(F)cc2)CC1.Cl | 0.0325 ± 0.046 | 0.445 ± 0.075 | 1.46 ± 0.11 | 1.3 ± 0.33 | 0.681 ± 0.17 | 0.957 ± 0.011 | 0.9286 ± 0.0092 | 0.593 ± 0.055 | 0.566 ± 0.37 | 0.959 ± 0.17 | 0.929 ± 0.056
COC1(NC(=O)C2SC(=C(C(N)=O)C(=O)O)S2)C(=O)N2C(C(=O)O)=C(CSc3nnnn3C)CSC21 (centres undefined) | 0.705 ± 0.46 | 0.463 ± 0.027 | 1.47 ± 0.23 | 1.18 ± 0.25 | 0.683 ± 0.18 | 0.99 ± 0.066 | 0.994 ± 0.02 | 0.0627 ± 0.021 | 0.618 ± 0.43 | 0.974 ± 0.2 | 0.871 ± 0.07
CC(C)[C@@H](CC[C@@H](C)[C@H]1CC[C@H]2[C@@H]3[C@H](O)C[C@H]4C[C@@H](NCCCNCCCCN)CC[C@]4(C)[C@H]3CC[C@]12C)OS(=O)(=O)O | 1.22 ± 0.062 | 0.08494 ± 0.00041 | 0.712 ± 0.095 | 0.0811 ± 0.015 | 0.432 ± 0.11 | 0.899 ± 0.069 | 0.231 ± 0.024 | 0.17 ± 0.006 | 0.6 ± 0.42 | 0.896 ± 0.23 | 0.14 ± 0.012
